Holding throughout (assay): PBM; 200 nM protein, PBS
Common to all, as to conditions: dsDNA, one strand shown

The target of experiment [1] is T1, NKX2-4 (Homo sapiens, UniProt Q9H2Z4 175-261, P217L).
T1 sequence: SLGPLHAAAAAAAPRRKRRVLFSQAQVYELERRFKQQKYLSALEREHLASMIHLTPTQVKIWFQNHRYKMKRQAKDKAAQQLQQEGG

For experiment [2], the target named is T2, NKX2-4 (Homo sapiens, UniProt Q9H2Z4 175-261, T231S).
T2 sequence: T1 sequence with L43P, T57S

Experiment [3] deals with T3, PAX4 (Homo sapiens, UniProt O43316 9-242, R200K).
T3 sequence: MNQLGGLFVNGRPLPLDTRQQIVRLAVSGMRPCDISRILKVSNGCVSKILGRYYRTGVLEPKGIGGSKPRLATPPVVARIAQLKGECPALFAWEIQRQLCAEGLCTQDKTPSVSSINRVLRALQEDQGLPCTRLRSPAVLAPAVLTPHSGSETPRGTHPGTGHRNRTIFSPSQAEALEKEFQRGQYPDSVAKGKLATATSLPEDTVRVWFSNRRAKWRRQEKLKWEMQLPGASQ

Experiment [4] has as its target T4, PAX4 (Homo sapiens, UniProt O43316 9-242).
T4 sequence: T3 sequence with K192R

Experiment [5] has as its target T5, NKX2-4 (Homo sapiens, UniProt Q9H2Z4 175-261).
T5 sequence: T1 sequence with L43P

For experiment [6], the target named is ALX3 (Homo sapiens, UniProt O95076 139-225, N203Q).
The target of experiment [7] is T6, PAX4 (Homo sapiens, UniProt O43316 9-242, R200Q).
T6 sequence: T3 sequence with K192Q

In experiment [8] the target is T7, PAX4 (Homo sapiens, UniProt O43316 9-242, F177V).
T7 sequence: T3 sequence with F169V, K192R

Experiment [9] has as its target ALX3 (Homo sapiens, UniProt O95076 139-225).
The target of experiment [10] is T8, NKX2-4 (Homo sapiens, UniProt Q9H2Z4 175-261, R246Q).
T8 sequence: T1 sequence with L43P, R72Q

Experiment [11] addresses T9, PAX4 (Homo sapiens, UniProt O43316 9-242, F177Y).
T9 sequence: T3 sequence with F169Y, K192R

Experiment [12] has as its target VAX1 (Homo sapiens, UniProt Q5SQQ9 86-172).
The target of experiment [13] is ALX3 (Homo sapiens, UniProt O95076 139-225, L168Q).
In experiment [14] the target is ALX3 (Homo sapiens, UniProt O95076 139-225, L168V).
For experiment [15], the target named is VAX1 (Homo sapiens, UniProt Q5SQQ9 86-172, T142I).
Experiment [16] deals with T10, PAX4 (Homo sapiens, UniProt O43316 9-242, R227W).
T10 sequence: T3 sequence with K192R, R219W

Experiment [17] concerns the target ALX3 (Homo sapiens, UniProt O95076 139-225, N203S).
In experiment [18] the target is VAX1 (Homo sapiens, UniProt Q5SQQ9 86-172, K157R).
Experiment [19] addresses MSX2 (Homo sapiens, UniProt P35548 130-214, R199I).
The target of experiment [20] is ALX1 (Homo sapiens, UniProt Q15699 118-204, L144V).
Experiment [21] concerns the target ALX1 (Homo sapiens, UniProt Q15699 118-204, L144R).
Experiment [22] has as its target MSX2 (Homo sapiens, UniProt P35548 130-214).
Experiment [23] deals with MSX2 (Homo sapiens, UniProt P35548 130-214, F161Y).
In experiment [24] the target is ALX1 (Homo sapiens, UniProt Q15699 118-204).
Experiment [25] addresses ALX4 (Homo sapiens, UniProt Q9H161 200-286).
For experiment [26], the target named is ALX4 (Homo sapiens, UniProt Q9H161 200-286, Q225E).
Experiment [27] has as its target HOXA2 (Homo sapiens, UniProt O43364 129-215, R185T).
For experiment [28], the target named is HOXA2 (Homo sapiens, UniProt O43364 129-215, R185K).
In experiment [29] the target is HOXA2 (Homo sapiens, UniProt O43364 129-215, Y150S).
The target in experiment [30] is HOXA2 (Homo sapiens, UniProt O43364 129-215).
Experiment [31] has as its target HOXC10 (Homo sapiens, UniProt Q9NYD6 254-340).
Experiment [32] addresses HOXC10 (Homo sapiens, UniProt Q9NYD6 254-340, K271E).
In experiment [33] the target is T11, NKX2-6 (Homo sapiens, UniProt A6NCS4 118-204, R150C).
T11 sequence: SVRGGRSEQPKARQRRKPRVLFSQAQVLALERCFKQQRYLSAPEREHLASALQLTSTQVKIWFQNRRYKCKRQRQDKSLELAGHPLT

For eight sequences, binding signal results are on record in article PMC11006913.

Residue numbers refer to the chain shown, from its start.

Sequence of ALX3 (Homo sapiens, UniProt O95076 139-225, N203Q) (O95076 139-225 N203Q): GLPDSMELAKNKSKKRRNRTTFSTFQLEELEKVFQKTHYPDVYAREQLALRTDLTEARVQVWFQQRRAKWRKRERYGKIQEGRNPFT
Sequence of HOXC10 (Homo sapiens, UniProt Q9NYD6 254-340, K271E) (Q9NYD6 254-340 K271E): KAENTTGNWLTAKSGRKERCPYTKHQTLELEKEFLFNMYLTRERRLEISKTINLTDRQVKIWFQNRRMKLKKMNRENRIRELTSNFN
Sequence of MSX2 (Homo sapiens, UniProt P35548 130-214, F161Y) (P35548 130-214 F161Y): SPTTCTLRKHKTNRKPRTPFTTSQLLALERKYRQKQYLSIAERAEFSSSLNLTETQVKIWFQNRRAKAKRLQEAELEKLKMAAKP
Sequence of VAX1 (Homo sapiens, UniProt Q5SQQ9 86-172) (Q5SQQ9 86-172): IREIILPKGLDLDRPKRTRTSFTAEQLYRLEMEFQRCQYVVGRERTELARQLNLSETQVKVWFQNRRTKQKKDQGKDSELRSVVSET
Sequence of ALX3 (Homo sapiens, UniProt O95076 139-225) (O95076 139-225): as the sequence (O95076 139-225 N203Q) above, with Q65N counted along it
Sequence of ALX3 (Homo sapiens, UniProt O95076 139-225, L168Q) (O95076 139-225 L168Q): as the sequence (O95076 139-225 N203Q) above, with L30Q, Q65N counted along it
Sequence of MSX2 (Homo sapiens, UniProt P35548 130-214) (P35548 130-214): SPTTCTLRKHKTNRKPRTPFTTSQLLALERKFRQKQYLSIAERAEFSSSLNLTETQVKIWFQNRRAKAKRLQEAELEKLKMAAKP
Sequence of MSX2 (Homo sapiens, UniProt P35548 130-214, R199I) (P35548 130-214 R199I): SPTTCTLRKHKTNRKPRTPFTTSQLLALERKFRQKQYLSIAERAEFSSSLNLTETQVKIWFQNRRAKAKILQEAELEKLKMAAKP
Sequence of ALX1 (Homo sapiens, UniProt Q15699 118-204) (Q15699 118-204): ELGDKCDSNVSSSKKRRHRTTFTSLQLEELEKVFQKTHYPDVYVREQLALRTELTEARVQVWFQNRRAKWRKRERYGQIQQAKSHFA
Sequence of HOXA2 (Homo sapiens, UniProt O43364 129-215, Y150S) (O43364 129-215 Y150S): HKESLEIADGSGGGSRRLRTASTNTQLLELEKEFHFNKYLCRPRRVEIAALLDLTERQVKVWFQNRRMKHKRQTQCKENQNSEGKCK
Sequence of ALX1 (Homo sapiens, UniProt Q15699 118-204, L144R) (Q15699 118-204 L144R): as the sequence (Q15699 118-204) above, with L27R counted along it
Sequence of HOXC10 (Homo sapiens, UniProt Q9NYD6 254-340) (Q9NYD6 254-340): as the sequence (Q9NYD6 254-340 K271E) above, with E18K counted along it
Sequence of ALX3 (Homo sapiens, UniProt O95076 139-225, N203S) (O95076 139-225 N203S): as the sequence (O95076 139-225 N203Q) above, with Q65S counted along it
Sequence of ALX1 (Homo sapiens, UniProt Q15699 118-204, L144V) (Q15699 118-204 L144V): as the sequence (Q15699 118-204) above, with L27V counted along it
Sequence of HOXA2 (Homo sapiens, UniProt O43364 129-215, R185T) (O43364 129-215 R185T): as the sequence (O43364 129-215 Y150S) above, with S22Y, R57T counted along it
Sequence of ALX4 (Homo sapiens, UniProt Q9H161 200-286) (Q9H161 200-286): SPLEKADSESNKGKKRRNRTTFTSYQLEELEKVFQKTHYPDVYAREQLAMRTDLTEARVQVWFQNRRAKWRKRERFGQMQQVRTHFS
Sequence of HOXA2 (Homo sapiens, UniProt O43364 129-215, R185K) (O43364 129-215 R185K): as the sequence (O43364 129-215 Y150S) above, with S22Y, R57K counted along it
Sequence of HOXA2 (Homo sapiens, UniProt O43364 129-215) (O43364 129-215): as the sequence (O43364 129-215 Y150S) above, with S22Y counted along it
Sequence of VAX1 (Homo sapiens, UniProt Q5SQQ9 86-172, T142I) (Q5SQQ9 86-172 T142I): as the sequence (Q5SQQ9 86-172) above, with T57I counted along it
Sequence of ALX3 (Homo sapiens, UniProt O95076 139-225, L168V) (O95076 139-225 L168V): as the sequence (O95076 139-225 N203Q) above, with L30V, Q65N counted along it
Sequence of ALX4 (Homo sapiens, UniProt Q9H161 200-286, Q225E) (Q9H161 200-286 Q225E): as the sequence (Q9H161 200-286) above, with Q26E counted along it
Sequence of VAX1 (Homo sapiens, UniProt Q5SQQ9 86-172, K157R) (Q5SQQ9 86-172 K157R): as the sequence (Q5SQQ9 86-172) above, with K72R counted along it

For the sequence CCCGGCGC, the binding signal is 9.45 upbm affinity estimate (log intensity, higher = more binding, comparable within an allelic series) in experiment [1]; 9.31 upbm affinity estimate (log intensity, higher = more binding, comparable within an allelic series) in experiment [2]; 9.17 upbm affinity estimate (log intensity, higher = more binding, comparable within an allelic series) in [3]; 9.1 upbm affinity estimate (log intensity, higher = more binding, comparable within an allelic series) in [4]; 9.49 upbm affinity estimate (log intensity, higher = more binding, comparable within an allelic series) in [5]; 7.83 upbm affinity estimate (log intensity, higher = more binding, comparable within an allelic series) in experiment [6]. For the same sequence, the binding signal is 9.2 upbm affinity estimate (log intensity, higher = more binding, comparable within an allelic series) in experiment [7]; 9.03 upbm affinity estimate (log intensity, higher = more binding, comparable within an allelic series) in [8]; 7.67 upbm affinity estimate (log intensity, higher = more binding, comparable within an allelic series) in experiment [9]; 9.55 upbm affinity estimate (log intensity, higher = more binding, comparable within an allelic series) in experiment [10]; 9.02 upbm affinity estimate (log intensity, higher = more binding, comparable within an allelic series) in [11]; 7.45 upbm affinity estimate (log intensity, higher = more binding, comparable within an allelic series) in [12]. The binding signal is 7.69 upbm affinity estimate (log intensity, higher = more binding, comparable within an allelic series) in experiment [13]; 7.67 upbm affinity estimate (log intensity, higher = more binding, comparable within an allelic series) in experiment [14]; 7.15 upbm affinity estimate (log intensity, higher = more binding, comparable within an allelic series) in experiment [15]; 9.13 upbm affinity estimate (log intensity, higher = more binding, comparable within an allelic series) in experiment [16]; 7.82 upbm affinity estimate (log intensity, higher = more binding, comparable within an allelic series) in [17]; 7.47 upbm affinity estimate (log intensity, higher = more binding, comparable within an allelic series) in experiment [18].
Turning to ACCCCTGG, the binding signal is 9.8 upbm affinity estimate (log intensity, higher = more binding, comparable within an allelic series) in experiment [1]; 9.68 upbm affinity estimate (log intensity, higher = more binding, comparable within an allelic series) in [2]; 9.75 upbm affinity estimate (log intensity, higher = more binding, comparable within an allelic series) in [5]; 9.54 upbm affinity estimate (log intensity, higher = more binding, comparable within an allelic series) in experiment [19]; 6.31 upbm affinity estimate (log intensity, higher = more binding, comparable within an allelic series) in [20]; 6.38 upbm affinity estimate (log intensity, higher = more binding, comparable within an allelic series) in [21]. For the same sequence, the binding signal in experiment [22] is 9.55 upbm affinity estimate (log intensity, higher = more binding, comparable within an allelic series); in [10], 9.71 upbm affinity estimate (log intensity, higher = more binding, comparable within an allelic series); in experiment [23], 9.58 upbm affinity estimate (log intensity, higher = more binding, comparable within an allelic series); in experiment [24], 6.28 upbm affinity estimate (log intensity, higher = more binding, comparable within an allelic series).
For AGATGCCG, the binding signal in experiment [1] is 9.76 upbm affinity estimate (log intensity, higher = more binding, comparable within an allelic series); in experiment [2] it was 9.8 upbm affinity estimate (log intensity, higher = more binding, comparable within an allelic series); in experiment [25], 8.1 upbm affinity estimate (log intensity, higher = more binding, comparable within an allelic series); in experiment [5], 9.82 upbm affinity estimate (log intensity, higher = more binding, comparable within an allelic series); in experiment [26], 8.32 upbm affinity estimate (log intensity, higher = more binding, comparable within an allelic series); in [10], 9.91 upbm affinity estimate (log intensity, higher = more binding, comparable within an allelic series).
GCGTGCCC: the binding signal is 9.72 upbm affinity estimate (log intensity, higher = more binding, comparable within an allelic series) in experiment [1]; 9.7 upbm affinity estimate (log intensity, higher = more binding, comparable within an allelic series) in [2]; 9.77 upbm affinity estimate (log intensity, higher = more binding, comparable within an allelic series) in experiment [5]; 7.23 upbm affinity estimate (log intensity, higher = more binding, comparable within an allelic series) in experiment [27]; 10.3 upbm affinity estimate (log intensity, higher = more binding, comparable within an allelic series) in experiment [28]; 9.73 upbm affinity estimate (log intensity, higher = more binding, comparable within an allelic series) in experiment [10]. The binding signal in experiment [29] was 10.3 upbm affinity estimate (log intensity, higher = more binding, comparable within an allelic series); in experiment [30], 7.4 upbm affinity estimate (log intensity, higher = more binding, comparable within an allelic series).
Consider CGTCGGGC, for which the binding signal is 9.35 upbm affinity estimate (log intensity, higher = more binding, comparable within an allelic series) in [1]; 9.21 upbm affinity estimate (log intensity, higher = more binding, comparable within an allelic series) in experiment [2]; 10 upbm affinity estimate (log intensity, higher = more binding, comparable within an allelic series) in experiment [31]; 9.36 upbm affinity estimate (log intensity, higher = more binding, comparable within an allelic series) in experiment [5]; 10.1 upbm affinity estimate (log intensity, higher = more binding, comparable within an allelic series) in experiment [32]; 9.37 upbm affinity estimate (log intensity, higher = more binding, comparable within an allelic series) in experiment [10].
Turning to ACTCAAGT, the binding signal in experiment [1] is 12.4 upbm affinity estimate (log intensity, higher = more binding, comparable within an allelic series); in [2], 12.9 upbm affinity estimate (log intensity, higher = more binding, comparable within an allelic series); in [5], 12.3 upbm affinity estimate (log intensity, higher = more binding, comparable within an allelic series); in [33], 11.4 upbm affinity estimate (log intensity, higher = more binding, comparable within an allelic series); in experiment [10] it was 12.9 upbm affinity estimate (log intensity, higher = more binding, comparable within an allelic series).
Regarding GACACCGC, the binding signal is 9.33 upbm affinity estimate (log intensity, higher = more binding, comparable within an allelic series) in experiment [1]; 9.29 upbm affinity estimate (log intensity, higher = more binding, comparable within an allelic series) in experiment [2]; 9.43 upbm affinity estimate (log intensity, higher = more binding, comparable within an allelic series) in experiment [5]; 9.52 upbm affinity estimate (log intensity, higher = more binding, comparable within an allelic series) in [10].
With CTTCTCAA, the binding signal in experiment [1] is 11.7 upbm affinity estimate (log intensity, higher = more binding, comparable within an allelic series); in experiment [2], 11.9 upbm affinity estimate (log intensity, higher = more binding, comparable within an allelic series); in experiment [5], 11.5 upbm affinity estimate (log intensity, higher = more binding, comparable within an allelic series); in [10], 11.9 upbm affinity estimate (log intensity, higher = more binding, comparable within an allelic series).
